TRPML1 ag: activates the human TRPML1 channel | Q9GZU1 | TRPML1-expressing cells, Ca2+ dye fluorescence, FDSS | activation, % (concentration not given with the values) | 410,000 tested, 0.12% active | AID 624414; in the data active = activation above about 50%; inconclusive = mostly about 30% to 49%; also: 0% is about no effect
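In this qHTS format, compounds were pin-transferred onto Ca8-dye-loaded TRPML1-DL cells induced with Tet overnight, and intracellular Ca2+ fluorescence was recorded kinetically for 110 s after a 10 s baseline. A subsequent 4uM final 54-4 (EC80) addition followed by a second 110 s read served as the antagonist phase.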
KCNH2 WT inh: blocks the wildtype human KCNH2 potassium channel; Q12809; U2OS, BacMam KCNH2, thallium flux FluxOr; hits give low values; activity change, % at 1.84 µM; 340,000 tested, 0.37% active;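 active = maximum activity change below -70%; inconclusive = maximum activity change between -70% and -50%; inactive = maximum activity change above -50%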; also: % is scaled to controls: 0 for no effect and ±100 for the full control effect
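U2OS cells were transduced with wild-type KCNH2 virus (2.03 x 10^8 / mL) for 4 h at room temperature, then cultured overnight at 37 C. Thallium flux was read with FluxOr dye. Rate constants were normalized to DMSO controls.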
KCNH2 3.1 block: KCNH2 3.1 (human) potassium channel inhibition. 340,000 tested, 0.95% active. U2OS KCNH2 3.1, thallium flux FluxOr; hits give low values. activity change, % (tested at about 1.8 µM);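 active = maximum activity change below -70%; inconclusive = maximum activity change from -70% to -50%; inactive = maximum activity change above -50%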;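 also: thallium influx rate constant from kinetic fluorescence after stimulation buffer; % is scaled to controls: 0 for no effect and ±100 for the full control effect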
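We transduce U2OS cells with the mutant 3.1 virus, culture them overnight, load FluxOr with Red40 quencher for 45 min, then add stimulation buffer and read kinetically for 2 min to derive a normalized rate constant.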
TRPV1 potentiator: potentiators of human vanilloid receptor 1 (TRPV1); 320,000 tested, 0.02% active; TRPV1-expressing cells, Fluo-8 calcium influx, capsaicin EC20 potentiation; potentiation, % at 8.33 µM; Q8NER1; AID 540277; in the data active = potentiation above about 80%; inconclusive = between about 30% and that limit; also: 0% is about no effect
Target sequence (Q8NER1 whole entry, looked up): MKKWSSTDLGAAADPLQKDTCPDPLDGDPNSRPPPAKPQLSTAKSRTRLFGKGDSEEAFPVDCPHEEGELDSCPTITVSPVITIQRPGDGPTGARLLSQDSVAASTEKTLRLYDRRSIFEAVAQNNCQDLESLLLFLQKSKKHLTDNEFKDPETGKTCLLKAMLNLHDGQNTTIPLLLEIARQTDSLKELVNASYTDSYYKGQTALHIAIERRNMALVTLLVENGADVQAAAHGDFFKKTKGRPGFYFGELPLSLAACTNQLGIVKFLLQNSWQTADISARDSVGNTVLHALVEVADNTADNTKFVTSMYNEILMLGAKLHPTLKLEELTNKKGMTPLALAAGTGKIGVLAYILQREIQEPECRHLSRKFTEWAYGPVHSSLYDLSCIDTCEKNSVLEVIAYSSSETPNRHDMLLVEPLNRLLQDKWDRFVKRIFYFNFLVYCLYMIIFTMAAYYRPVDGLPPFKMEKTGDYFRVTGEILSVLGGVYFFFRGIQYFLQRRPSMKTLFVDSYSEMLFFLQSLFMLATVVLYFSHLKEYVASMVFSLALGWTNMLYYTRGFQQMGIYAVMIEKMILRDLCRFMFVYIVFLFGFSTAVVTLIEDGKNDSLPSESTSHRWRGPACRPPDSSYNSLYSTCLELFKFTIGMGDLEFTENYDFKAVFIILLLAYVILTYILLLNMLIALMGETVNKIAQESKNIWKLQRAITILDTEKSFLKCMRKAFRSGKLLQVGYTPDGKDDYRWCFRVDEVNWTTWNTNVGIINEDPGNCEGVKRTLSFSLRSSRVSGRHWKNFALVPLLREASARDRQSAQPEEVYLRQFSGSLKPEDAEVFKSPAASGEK
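Cells expressing TRPV1 were dye-loaded with Fluo-8 and read kinetically: 10 s baseline, 3 min after compound (agonist portion), then 2 min after EC20 capsaicin (allosteric enhancer portion). Calcium-bound dye fluorescence at 480/520 nm.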
TRPV1 ag: agonists of human vanilloid receptor 1 (TRPV1) | activation, % at 8.33 µM | 320,000 tested, 0.19% active | TRPV1-expressing cells, Fluo-8 calcium influx, agonist mode; in the data active = activation above about 80%; inconclusive = between about 30% and that limit; also: 0% is about no effect
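TRPV1-expressing cells were cultured overnight at 35.5C and loaded with Fluo-8 calcium dye for 40 to 90 min at room temperature. After a 10 s baseline, compound was added and calcium influx was read kinetically for 3 min (ex 480/em 520 nm).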
TRPML1 inh: inhibitors of human TRPML1 channel. 390,000 tested, 0.02% active. TRPML1-inducible cells, Ca2+ dye fluorescence, FDSS; hits give low values; inhibition of EC80 agonist-evoked calcium signal. activity change, negative = inhibition, % (concentration not given with the values). Q9GZU1; in the data active = activity change below about -50%; inconclusive = between about -30% and that limit;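 also: stimulus is agonist 54-4 at its EC80 concentration; % is scaled to controls: 0 for no effect and ±100 for the full control effect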
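Calcium fluorescence in TRPML1-DL cells induced overnight with Tet: a 110 s read after compound pin addition, then a 110 s antagonist read after challenge with 54-4 at 4 uM final (EC80).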
Active calls of the source: *; ? = inconclusive; / = no result given. Rows were chosen to be rich in hits. Some 1.3% of all compounds tested hit in one or more screens of this group.

SMILES | TRPML1 ag | KCNH2 WT inh | KCNH2 3.1 block | TRPV1 potentiator | TRPV1 ag | TRPML1 inh
CCN(CC)c1ccc2cc(-c3nnc(-c4cccc(Cl)c4)o3)c(=O)oc2c1 | 62* | / | / | / | / | -20
O=C(COc1ccccc1)N1CCN(S(=O)(=O)Cc2ccccc2)CC1 | 0 | -269* | -9 | -4 | 6 | 0
COc1ccc(/C=C(\NC(=O)c2ccc(C)cc2)C(=O)NCCCn2ccnc2)cc1 | 0 | ? | -92* | 6 | 1 | 10
O=C(CN1C(=O)c2ccccc2C1=O)NC1CCS(=O)(=O)C1 (configuration not stated) | 0 | 3 | -85* | / | / | 16
C[N+]1(CC(=O)c2ccc3c(c2)CCCC3)CCOCC1 | -1 | / | / | / | / | /
CCCCCCCNC(=O)C1(CC2CC(c3cccc(Br)c3)=NO2)CCN(C(=O)c2ccccc2)CC1 (configuration not stated) | 0 | -71* | ? | -21 | -2 | 1
O=C(Nc1nncs1)c1cc(-c2ccco2)nc2ccccc12 | -1 | -73* | 0 | / | / | 5
Cc1cc(C)c(S(=O)(=O)N2CCCc3ccccc32)c(C)c1 | / | -7 | -95* | -5 | 6 | /
O=C(Nc1nc(-c2ccccc2)cs1)c1ccc2c(c1)S(=O)(=O)c1ccccc1C2=O | 0 | 2 | -31 | -4 | -2 | -7
Cc1ccc(C)c(OC(=O)CN2C(=O)c3ccccc3C2=O)c1 | 0 | -94* | 2 | -13 | 19 | -4
CCCCN(C)CCCNC(=O)c1cn(CC)c2ccc(S(=O)(=O)N3CCc4ccccc4C3)cc2c1=O | 1 | ? | -91* | -5 | -2 | -3
CCOc1ccc(/C=N/NC(=O)c2ccc(Cn3cc([N+](=O)[O-])cn3)o2)cc1 | -1 | 10 | -8 | -1 | -1 | 10
Cc1cc(Br)ccc1OCCOCCN1CCCC1 | / | 35 | -31 | -6 | 3 | /
Cn1nnnc1SCCNCc1ccc(Cl)cc1 | 1 | 0 | -95* | 6 | -6 | 1
CCN1CCOC(=O)C1CC(=O)Nc1ccc(Br)cc1 (configuration not stated) | 1 | / | / | / | / | -18
CCCCCNC(=O)C1CCC(Cn2c(=O)c3sccc3n(CC)c2=O)CC1 (configuration not stated) | 0 | / | / | / | / | 20
O=C(Nc1ccccc1)c1csc(-c2ccccc2)n1 | 3 | 1 | -2 | 23 | 85* | 5
COc1ccc(N(C(=O)c2ccc(OC)c(OC)c2)S(=O)(=O)c2ccc(Cl)cc2)cc1 | 1 | / | / | / | / | -10
COc1cccc2c1C(=O)/C(=C/c1ccc(N(C)C)cc1)C2 | 0 | / | / | / | / | /
COc1ccc(N=Cc2c(O)c3ccccc3oc2=O)cc1 | 1 | 13 | -4 | -8 | ? | 24
Cc1ccc(C)c(NC(=O)C(c2ccccc2)N2CCN(CC(=O)N3CCOCC3)CC2)c1 (configuration not stated) | 1 | -36 | -89* | / | / | -9
O=S(=O)(c1ccccc1)N1CCN(Cc2c(O)ccc3ccccc23)CC1 | 4 | 2 | -16 | / | / | 5
Cc1ccc(-c2cc(Cc3ccccn3)c(=O)[nH]n2)cc1 | 1 | -152* | -159* | -13 | -3 | 88
CC(C)COc1ccc(C(=O)N2CCCCC2CCN2CCOCC2)cc1 (configuration not stated) | 0 | / | / | / | / | -12
C=CCn1c(SCC(=O)N(C(C)CC)C2CCS(=O)(=O)C2)nc2ccccc2c1=O (configuration not stated) | 0 | -33 | -88* | 1 | 0 | 12
SMILES | TRPML1 ag | KCNH2 WT inh | KCNH2 3.1 block | TRPV1 potentiator | TRPV1 ag | TRPML1 inh
OC(CNCCC(c1ccccc1)c1ccccc1)COc1ccccc1 (configuration not stated) | 2 | -11 | -97* | -9 | 13 | 8
CCc1nc(Nc2ccc3c(c2)OCCO3)c2oc3ccccc3c2n1 | 2 | 2 | 17 | -6 | 89* | 0
O=C(Nc1ccc(NC(=O)c2cc3ccccc3o2)cc1)c1ccccc1 | -1 | / | / | / | / | -11
COc1ccc(CN2CCN(Cc3ccc4ccccc4c3)CC2)cc1OC | -1 | -12 | -88* | -5 | 7 | 34
O=C(/C=C/c1cc([N+](=O)[O-])ccc1OC(F)F)Nc1cccc(OC(F)F)c1 | 0 | -158* | -4 | -11 | -2 | 9
COc1cc(Cl)c(NC(=O)CN(C)S(=O)(=O)c2ccc3c(c2)CCCC(=O)N3)c(OC)c1 | 4 | / | / | / | / | -8
CC(=O)Nc1ccc(S(=O)(=O)NC(C(=O)O)C(C)C)cc1 (configuration not stated) | 1 | -5 | -72* | / | / | 2
OCC1(Cc2ccccc2)CCN(C2CCN(c3ccc(F)c(F)c3)CC2)CC1 | 0 | -31 | -91* | -9 | 3 | 51
COc1ccc(/C=C/C(=O)Nc2ccc(N3CCOCC3)cc2)cc1 | 0 | 2 | 13 | -14 | ? | -13
Cc1ccc2c(c1)cc(CN(Cc1ccc3c(c1)OCO3)C(=O)c1cnccn1)c1nnnn12 | 3 | 0 | -96* | 2 | 13 | -5
O=C(Cc1ccc(Br)cc1)NO | -1 | / | / | / | / | /
CCOc1cc(/C=C(\C#N)C(=O)Nc2cccc(C(=O)O)c2)cc(Br)c1OC(=O)c1ccc(OC)cc1 | 0 | -1 | -112* | -4 | ? | 11
COc1cc(S(=O)(=O)NCc2ccccc2)ccc1Br | 0 | 18 | -1 | -8 | 12 | 1
CN(C(=S)Nc1ccccc1F)C1(c2ccccc2Cl)CCCCC1=O (configuration not stated) | 3 | 5 | -6 | -16 | -3 | 1
CC(=O)NC(Cc1ccc([N+](=O)[O-])cc1)C(=O)NCC(N)C(=O)c1ccccc1 (configuration not stated) | 0 | / | / | / | / | /
CCN(CC)c1ccc(/C=C/C(=O)C2C(=O)C=C(C)OC2=O)cc1 (configuration not stated) | 127* | ? | -78* | 12 | 94* | -12
CN(C(=S)NC(=O)c1ccc(Cl)cc1)C1CCCCC1 | 0 | -74* | -15 | 5 | ? | -21
O=C(CCl)Nc1ccccc1C(=O)NCc1ccccc1 | 3 | -7 | -109* | 9 | -1 | 11
O=C(O)c1nc(NCc2ccccc2)ncc1Cl | / | / | 18 | -10 | 1 | /
O=C(Nc1nccs1)[C@@H]1CC=C[C@@H]2CCN(Cc3ccc(Cl)c(Cl)c3)C(=O)[C@@H]21 | 0 | / | / | / | / | /
C=CCN1CC[C@@H](O)C(=C)S1(=O)=O | 0 | / | / | / | / | /
Cc1ccccc1Cn1c(=N)n(CC(O)c2ccco2)c2ccccc21 (configuration not stated) | -1 | 51 | -22 | -6 | 5 | 9

Assay outcomes: PubChem BioAssay, National Center for Advancing Translational Sciences (NCATS)
